From PubChem BioAssay (NCATS)
Results filed as inconclusive are left out. Values without a mark were called inactive. Calls of active or inactive are those of the source. Calls come from the whole dose curve; as a rule, active = well fitted inhibition curve with a large enough effect; inconclusive = small, poorly fitted or top-dose-only effect; inactive = flat fitted curve, though single readings scatter.

The compounds below were run against Voltage-gated inwardly rectifying potassium channel KCNH2 (Homo sapiens) (UniProt Q12809) (assay: qHTS Assay for Small Molecule Inhibitors of the Human hERG Channel Activity (AID 588834;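 note: lower thallium flux fluorescence means stronger hERG block; nearly all actives have a fitted effect of over 50% in size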; for activity change, negative = inhibition: top concentration of the series differs between compounds)). Settings: U2OS BacMam hERG, FluxOR thallium flux fluorescence; series mostly up to 92.2 µM; activity change, negative = inhibition: at the top concentration.
Source text: NIH Chemical Genomics Center [NCGC]
National Institutes of Environmental Health Sciences [NIEHS]
National Toxicology Program [NTP]
We have developed a 1536-well cell-based assay for quantitative high throughput screening (qHTS) to determine in vitro hERG channel blockage as a measure of cardio toxicity with small molecules. This particular assay uses the U2OS cell line which is derived from human osteosarcoma.
NCGC Assay Protocol Summary:
HERG assay (FluxORTM thallium flux assay) was initially developed by Invitrogen/Molecular Probes, and then miniaturized into 1536-well plate in a homogeneous format by NCGC. This assay measures the activity of potassium channel using thallium dye (FluxOR) flux as surrogate measurement for potassium into the cells with a FDSS-7000 kinetic plate reader (Hamamatsu Corp., Hamamatsu City, Japan). The hERG ion channel is transduced into mammalian cells (U2OS) using a baculovirus (Bacmam) construct harboring the hERG K+ ion channel. So far we screened LOPAC1280 library (Sigma), the NTP collection of 1408 compounds, and the NCGC Pharmaceutical Collection (NPC), in which many well defined HERG blockers are present. The rank order potencies of many of these compounds are similar to that of other HERG assays (membrane potential, Rb+ flux, patch clamp, etc). This quick and homogeneous assay is also found to be sensitive, specific, and robust.
Using the FluxORTM thallium flux assay, the activity of potassium channel using thallium dye (FluxOR) flux as surrogate measurement for potassium into the cells was measured in the U2OS cell line transduced with hERG K+ ion channel using a baculovirus (Bacmam) using Opti-MEM medium (Invitrogen) containing 2% fetal calf serum (FCS, HyCone) following loading buffer addition, compound treatment for around 10 minutes and finally adding stimulation buffer. The assay was performed in black clear Kalypsys 1536-well plates. In the screen, Astemizole was used as positive controls. Library compounds were measured for their ability to cause hERG channel blockage in the cell line, as reflected by a decrease in fluorescence intensity, in a concentration-dependent manner. […] AC50 values were determined from concentration-response data modeled with the standard Hill equation.
qHTS protocol for hERG-U2OS cellular assay
[Step] [Parameter] [Value] [Description]
1. Day 1: Replace medium in 70-80% confluent T225 flask with 2.5 mL of hERG-BacMam virus plus 12.5 mL of phosphate buffered saline (PBS) (corresponding roughly to a multiplicity of infection ratio of 100 virus particles/cell)
2. Incubation: 4 hrs @ room Temperature in Dark
3. Reagent; Remove virus; wash once with 25 ml DPBS
4. Reagent; 35 ml culture medium
5. Incubation; 37 °C overnight
6. Day2: Reagent; 3 uL; 2000 U2OS cells/well
7. Time; 4 hr; 37 °C incubation
8. Loading buffer; 1 uL; 0.7X;
9. Incubation: 1hr @ RT in Dark.
12. Time; 10min; 37 °C incubation
13. Read fluorescence Intensity on FDSS for 10 Sec with 1 sec interval
14. Reagent; 1 uL; stimulation buffer
15. Read fluorescence Intensity on FDSS for 2 min with 1 sec interval
16. Detection; Fluorescence Intensity; FDSS
% is set by controls: 0 for no effect and ±100 for the full control effect; potency is the fitted concentration of half-maximal effect.

Voltage-gated inwardly rectifying potassium channel KCNH2 (Homo sapiens), sequence (Q12809 whole entry, looked up): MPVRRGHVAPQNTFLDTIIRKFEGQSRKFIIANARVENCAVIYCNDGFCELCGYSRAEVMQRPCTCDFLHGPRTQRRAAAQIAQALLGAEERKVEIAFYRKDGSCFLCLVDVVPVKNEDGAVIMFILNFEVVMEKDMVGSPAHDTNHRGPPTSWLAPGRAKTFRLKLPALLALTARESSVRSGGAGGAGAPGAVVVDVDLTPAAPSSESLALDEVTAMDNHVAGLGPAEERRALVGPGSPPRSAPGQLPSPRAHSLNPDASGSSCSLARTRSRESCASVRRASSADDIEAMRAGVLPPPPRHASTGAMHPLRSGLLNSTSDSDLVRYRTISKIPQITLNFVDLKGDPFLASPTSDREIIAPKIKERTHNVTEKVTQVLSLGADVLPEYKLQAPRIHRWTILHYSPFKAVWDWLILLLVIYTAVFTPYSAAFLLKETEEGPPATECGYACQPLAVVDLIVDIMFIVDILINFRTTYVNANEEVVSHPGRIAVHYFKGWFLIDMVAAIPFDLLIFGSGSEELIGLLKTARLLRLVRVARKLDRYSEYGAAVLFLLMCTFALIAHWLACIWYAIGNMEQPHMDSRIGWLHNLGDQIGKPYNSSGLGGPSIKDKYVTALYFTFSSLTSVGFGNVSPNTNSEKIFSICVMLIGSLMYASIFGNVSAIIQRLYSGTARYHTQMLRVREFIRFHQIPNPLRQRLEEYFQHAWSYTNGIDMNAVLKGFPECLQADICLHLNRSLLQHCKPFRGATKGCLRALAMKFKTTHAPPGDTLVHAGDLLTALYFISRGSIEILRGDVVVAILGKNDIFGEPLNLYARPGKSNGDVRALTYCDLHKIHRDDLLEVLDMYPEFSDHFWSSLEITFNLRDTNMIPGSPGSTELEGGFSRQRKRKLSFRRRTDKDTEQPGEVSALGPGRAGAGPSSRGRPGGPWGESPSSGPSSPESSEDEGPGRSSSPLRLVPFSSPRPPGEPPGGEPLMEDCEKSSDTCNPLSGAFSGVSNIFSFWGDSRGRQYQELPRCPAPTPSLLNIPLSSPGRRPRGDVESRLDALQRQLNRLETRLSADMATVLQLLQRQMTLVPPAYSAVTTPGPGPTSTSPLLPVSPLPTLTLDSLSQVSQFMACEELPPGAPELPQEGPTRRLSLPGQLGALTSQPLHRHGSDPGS

| SMILES | activity change, negative = inhibition | Potency |
| --- | --- | --- |
| C=C(C)C(=O)OCC1CO1 (stereo not given) | -14.9% |  |
| O=S1OCC2C(CO1)C1(Cl)C(Cl)=C(Cl)C2(Cl)C1(Cl)Cl (stereo not given) |  | 28.2 µM (active) |
| ClCBr | 1.22% |  |
| O=C(Cl)/C=C/C(=O)Cl | -4.82% |  |
| NCC#Cc1ccccc1 | -5.02% [at 46.1 µM] |  |
| CC(C)[C@@]1(NC(=O)[C@@H]2C[C@@H]3c4cccc5[nH]cc(c45)C[C@H]3N(C)C2)O[C@@]2(O)C3CCCN3C(=O)[C@H](Cc3ccccc3)N2C1=O (stereo not given in full) | -13% [at 46.1 µM] |  |
| C=CCc1ccc2c(c1)OCO2 | 3.98% |  |
| CCC(CO)NC(=O)[C@@H]1C=C2c3cccc4[nH]cc(c34)C[C@H]2N(C)C1 (stereo not given in full) | -7.72% [at 46.1 µM] |  |
| Nc1c(Cl)c(Cl)nc(C(=O)O)c1Cl | 5.33% |  |
| C[C@H]1OC[C@@H](C[N+](C)(C)C)O1 | -4.92% [at 46.1 µM] |  |
| CCCN1CCCC(c2cccc(O)c2)C1 (stereo not given) | -15% [at 46.1 µM] |  |
| c1ccc(OP(Oc2ccccc2)Oc2ccccc2)cc1 | -9.72% |  |
| CCc1cccc(CC)c1N(COC)C(=O)CCl | 1.37% |  |
| Clc1ccc2ccccc2c1 | 2.1% |  |
| C=C(Cl)Cl | 4.16% |  |
| CN1C[C@H](C(=O)N[C@]2(C)O[C@@]3(O)C4CCCN4C(=O)[C@H](Cc4ccccc4)N3C2=O)C[C@@H]2c3cccc4[nH]cc(c34)C[C@H]21 (stereo not given in full) |  | 11.2 µM (active) |
| CCNC(=O)[C@H]1O[C@@H](n2cnc3c(N)ncnc32)[C@H](O)[C@H]1O | 24.5% [at 46.1 µM] |  |
| ClC(Cl)(Cl)c1ccccc1 |  | inactive |
| COP(=S)(OC)Oc1ccc([N+](=O)[O-])cc1 | -3.62% |  |
| CC(C)(C)OOC(C)(C)C | 10% |  |

| SMILES | activity change, negative = inhibition | Potency |
| --- | --- | --- |
| Clc1nc(Cl)nc(Nc2ccccc2Cl)n1 | 8.22% |  |
| C=CCOC(C)=O | 6.78% |  |
| O=[N+]([O-])c1ccc(Cl)c(Cl)c1 | -11.4% |  |
| COC(=O)C(N)CCCN=C(N)N[N+](=O)[O-] (stereo not given) | 3.57% [at 46.1 µM] |  |
| c1ccc2c(c1)CCCC2 | 2.22% |  |
| CCOCN(C(=O)CCl)c1c(C)cccc1CC | 6.2% |  |
| CC(C)(OO)c1ccccc1 | 7.89% |  |
| C/C=C/c1ccc2c(c1)OCO2 | -13.5% |  |
| Brc1ccccc1 | 5.88% |  |
| CCCCCCCCCc1ccc(O)cc1 |  | 31.6 µM (active) |
| ClC1=C(Cl)C2(Cl)C3C4CC(C5OC45)C3C1(Cl)C2(Cl)Cl (stereo not given) |  | 35.5 µM (active) |
| CCNc1nc(Cl)nc(NC(C)C)n1 | -15% |  |
| Cc1cccc([N+](=O)[O-])c1 | -4.09% |  |
| COc1cc(C=C(C#N)C#N)cc(O)c1O | 25.2% [at 46.1 µM] |  |
| CC(O)CCl (stereo not given) | 8.64% |  |
| COC1=CC(=O)O[C@@H](/C=C/c2ccc3c(c2)OCO3)C1 | 8.66% |  |
| C[C@H]1C2Cc3ccc(O)cc3[C@]1(C)CCN2CC1CC1 | -29.1% [at 46.1 µM] |  |
| NC(=S)Nc1ccccc1 |  | inactive |
| Cc1ccccc1N |  | inactive |
| ClC(Cl)=C(Cl)C(Cl)=C(Cl)Cl | -9.13% |  |
